High-throughput results (PubChem)
TRHR agonist: agonists of human TRH receptor; P34981; TRHR cells, calcium flux fluo-8, FDSS agonist mode; activation, % at 2 µM; 360,000 tested, 0.18% active; AID 493084; also: 0% is about no effect
Target sequence (P34981 whole entry, looked up): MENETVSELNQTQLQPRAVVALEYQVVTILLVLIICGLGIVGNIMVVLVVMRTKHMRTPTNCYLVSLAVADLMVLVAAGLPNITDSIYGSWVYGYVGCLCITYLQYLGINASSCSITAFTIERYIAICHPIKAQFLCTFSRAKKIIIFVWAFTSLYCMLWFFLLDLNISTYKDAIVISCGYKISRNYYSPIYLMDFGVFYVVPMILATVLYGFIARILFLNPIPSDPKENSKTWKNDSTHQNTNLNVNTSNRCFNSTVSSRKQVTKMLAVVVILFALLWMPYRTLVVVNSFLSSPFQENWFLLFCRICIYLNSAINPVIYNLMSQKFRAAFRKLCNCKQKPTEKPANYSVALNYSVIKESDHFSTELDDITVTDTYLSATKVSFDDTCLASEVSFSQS
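Fluo-8-loaded TRHR cells; 10 s baseline, compound added, kinetic Ca2+ fluorescence read 1/s, agonist mode.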
D1 potentiator: potentiators of human D1 dopamine receptor; P21728; HEK293 TREx D1 cells, calcium flux, dopamine EC20 potentiation; potentiation, % at 10 µM; 360,000 tested, 0.036% active; in the data active = potentiation above about 30%; also: 0% is about no effect
TRHR enhancer: allosterically enhances the human TRH receptor; P34981; TRHR cells, fluo-8 calcium fluorescence, EC20 TRH enhancement; enhancement, % at 2 µM; 360,000 tested, 0.66% active; in the data active = enhancement above about 30%; also: 0% is about no effect
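Enhancer read-out: after compound pinning and an initial kinetic agonist-mode read, an EC20 of TRH (10 nM final) was injected and fluo-8 calcium signal (Ex 480/Em 530) followed at 1 s/cycle for 100 cycles in TRHR-expressing cells.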
D1 antag: human D1 dopamine receptor antagonism. 360,000 tested, 3.2% active. activity change, negative = inhibition, % at 10 µM. P21728. AID 504652. HEK293 TREx D1 cells, calcium flux, dopamine EC80; hits give low values; in the data active = activity change below about -30%; also: % is scaled to controls: 0 for no effect and ±100 for the full control effect
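Compound effects on dopamine-evoked calcium signalling were measured in tetracycline-induced HEK293 Trex D1 cells. Dopamine at EC80 followed a 180 s compound pre-read, and fluorescence was tracked kinetically for 180 s more.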
D1 ag: agonists of human D1 dopamine receptor; AID 504660; 360,000 tested, 1% active; activation, % at 2 µM; HEK293 T-REx D1 cells, calcium flux, agonist mode; P21728; also: 0% is about no effect
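Tetracycline-induced HEK293 TREx D1 cells, force-coupled to calcium signalling, were dye-loaded with a no-wash calcium kit. Compound was pin-added after a 10 s baseline. Fluorescence was read kinetically at 1 cycle/s for 180 s, with calcium rises flagged as agonism.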
* marks the source's active call; other numbers are inactive results; x = not tested or not shown. Compounds with a hit are over-represented: about 4.7% of the library has one in this group of screens. Rule as the data show it, unless noted: active = activation above about 30%; inactive = the rest.

SMILES | TRHR agonist | D1 potentiator | TRHR enhancer | D1 antag | D1 ag
Cc1ccc(C)c(N2CCN(C(=O)CN3C(=O)c4ccccc4C3=O)CC2)c1 | 0 | -5 | -5 | -35* | 6
COc1ccccc1C(=O)Nc1nnc(SCc2cc(=O)c3cc(Cl)ccc3[nH]2)s1 | 0 | 3 | -2 | -7 | 0
O=C(NCCCc1nc2ccccc2n1Cc1cccc(Cl)c1)c1ccco1 | 1 | -1 | -7 | 17 | 2
O=C(O)c1ccc(N/N=C/C=C/c2ccc([N+](=O)[O-])o2)cc1 | 27 | 1 | 8 | -5 | 56*
O=C(NCc1ccccc1Br)c1cccc2c1C(=O)c1ccc(N3CCOCC3)cc1S2(=O)=O | 16 | 2 | -1 | -18 | 37*
Cc1ccc(NCC(O)Cn2cnc3c2c(=O)n(C)c(=O)n3C)cc1 (configuration not stated) | 1 | -4 | -1 | 7 | 2
Cc1ccc(CN(Cc2ccco2)C(=O)COc2ccc(C)c(C)c2)cc1 | 1 | -3 | -9 | -29 | 10
O=S(=O)(NCc1cccc(Br)c1)c1ccc(-c2cc(C(F)(F)F)on2)s1 | 2 | -2 | 1 | -11 | 21
Fc1ccc(-c2cc(C(F)(F)C(F)F)[nH]n2)cc1 | 17 | -15 | 5 | -48* | 64*
CN(C)S(=O)(=O)c1cccc(NC(=O)CO/N=C(\N)c2ccccc2)c1 | -1 | -6 | -1 | 2 | 0
COc1ccc(CC(=O)NNC(=O)CCc2ccccc2)cc1OC | 0 | -5 | 17 | -34* | 4
CS(=O)(=O)N1CCN(C(=O)c2ccncc2)CC1 | 0 | 4 | -1 | -9 | 2
Cn1nnnc1SCCCNCc1ccccc1OCc1ccccc1Cl | 1 | 3 | 4 | -46* | 119*
CCn1cc(C(=O)Nc2cccc(Cl)c2)c2cc(OC)c(OC)cc2c1=O | 0 | 0 | -1 | -18 | -1
Cc1cc(Cl)ccc1OCC(=O)N(Cc1ccco1)Cc1ccco1 | 0 | 0 | -6 | -11 | 6
O=C(CCN1C(=O)C2CCCCC2C1=O)N1CCN(S(=O)(=O)c2cccc(F)c2)CC1 (configuration not stated) | 0 | -7 | 30 | -16 | 0
CCCCOC(=O)c1ccccc1N1C(=O)C2C3CCC(C3)C2C1=O (configuration not stated) | 0 | -12 | -7 | -32* | 5
C/C(=N/NC(=O)c1ccccc1)C(=O)O | 0 | -1 | 28 | -31* | 0
COc1ccccc1CNC(=O)CN1C(=O)CCc2cc(S(=O)(=O)N3CCOCC3)ccc21 | -1 | 0 | 1 | 4 | 2
CCOC(=O)Cc1csc(NC(=O)Nc2cccc(Cl)c2)n1 | 0 | -14 | -5 | -42* | 15
Cc1ccc2nc(N/C(=N/S(=O)(=O)c3ccc(F)cc3)c3ccccc3)sc2c1 | -1 | -13 | -2 | -44* | 9
Cc1ccn2c(=O)cc(COc3ccc(NC(=O)COc4ccccc4)cc3)nc2c1 | 0 | -1 | 0 | 8 | 0
CC(=O)N1c2ccc(S(=O)(=O)N3CCC(C(=O)N4CC(C)CC(C)C4)CC3)cc2CC1C (configuration not stated) | -2 | -2 | 1 | 5 | 0
CS(=O)(=O)Nc1ccc(C(=O)Nc2ccc3ccccc3c2)cc1 | 0 | -6 | 15 | -38* | 2
CCC(=O)c1ccc(OCC(O)CNC2CCCC2)cc1 (configuration not stated) | 1 | 0 | -2 | -3 | 5
SMILES | TRHR agonist | D1 potentiator | TRHR enhancer | D1 antag | D1 ag
CCC(O)C1CCN(Cc2cn(Cc3ccccc3)nc2-c2cc3ccccc3o2)CC1 (configuration not stated) | 5 | -4 | -5 | -15 | 64*
CS(=O)(=O)N1CCN(C(=O)c2ccc(Br)s2)CC1 | 0 | -4 | 0 | -32* | -2
CCOc1ccc2nc(SCC(=O)c3ccccc3)sc2c1 | 4 | 2 | -13 | -43* | 22
Cc1ccc(-c2ccc(/C=C(\C#N)C(N)=S)n2C)cc1 | -1 | -5 | 9 | -51* | 5
COc1ccc(-n2ccnc2SCC(=O)Nc2cccc(OC)c2)cc1 | 0 | -4 | 1 | -18 | 8
CSc1ccc(CNCc2ccc3c(c2)OCO3)cc1 | -1 | -4 | 2 | -4 | 36*
CCOC(=O)c1c(C)oc2nc(C)nc(NCCc3ccc(OC)c(OC)c3)c12 | 0 | 0 | 22 | 0 | 2
Cc1ccccc1NC(=O)NCCCN1CCN(c2ccccc2F)CC1 | 0 | -5 | 5 | -82* | 9
Cc1ccc(S(=O)(=O)Nc2ccc3c(c2)n(C)c(=O)n3C)c(C)c1 | 0 | -6 | 2 | -12 | 8
CCOc1ccc2nc(N3CCCC(C(=O)Nc4ccc(Br)c(C)c4)C3)sc2c1 (configuration not stated) | 3 | -3 | 1 | -16 | 0
Cc1ccc(CNC(=O)c2ccc3c(c2)N(Cc2ccccc2Cl)C(=O)CS3)cc1 | 0 | 1 | 5 | 1 | 2
Cn1nc(-c2ccccc2)cc1NS(=O)(=O)c1ccccc1 | -1 | -2 | 4 | -36* | 2
O=C(Nc1ccc(Cl)cc1)c1cc2c(Cl)nc3ccccc3c2s1 | 1 | -6 | 48* | -8 | 3
CCN(CC)c1ccc(NC(=O)c2ccc(Br)o2)c(C)c1 | 0 | -9 | 8 | -1 | 35*
Cc1c(-c2ccc(F)cc2)nc(N)c(C#N)c1-c1cccnc1 | -1 | 5 | 4 | 10 | 2
CCOC(=O)c1c(-c2ccccc2)c2cc(OC)ccc2n1CCCN(C)C | 8 | -6 | -2 | -3 | 31*
COc1ccc(NC(=O)CN2C(=O)C(C)(C)c3ccccc32)cc1Cl | 0 | -1 | 0 | -50* | 4
O=C(NCCc1ccccc1)c1cccc(S(=O)(=O)NCc2ccccc2)c1 | 1 | -3 | 0 | 1 | 4
CC(C)C[C@H]1CN=C(Nc2ccccc2)N1CCCC1CCCC1 | 0 | -6 | 3 | 20 | 41*
Cc1ccc2[nH]c(CSc3nnc(NC(=O)c4ccccc4C)s3)cc(=O)c2c1 | 0 | -3 | -1 | 2 | -1
COc1ccc(OC)c(C2C=C(c3ccc(C)c(C)c3)Nc3nnnn32)c1 (configuration not stated) | 0 | 3 | 1 | -1 | 2
O=C1CCc2cc(S(=O)(=O)Nc3ccccc3F)ccc2N1 | 0 | 4 | -5 | -42* | 2
N/C(Cn1nnc(-c2ccccc2)n1)=N\O | 0 | -2 | -7 | 14 | -1
